From PubChem BioAssay (EPA / NIEHS) come the findings set out here.

As usually defined, the AC50 is the concentration at which the activity in the assay is half-maximal.

Where “and” joins values, the source holds several entries; their conditions need not be identical. Identical values can stand only once. Results filed as inconclusive are left out. The source holds several records for some structures; these can differ, active in one and inactive in another. Calls of active or inactive are those of the source. Rule for the calls: active = hit-call score of the fitted dose curve at least 0.9, where 1 is the maximum; inconclusive = response in the unintended direction; inactive = score below 0.9.

This assay can be described thus: TOX21_p53_BLA_p3_viability: Viability Assessment in the Tox21 HCT-116 p53 Agonism Beta-lactamase Assay, Phase 3 (AID 2283593).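 Note: cells exposed to compound for 16 h before reading.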 From the text:
TOX21_p53_BLA_p3 is a cell-based, single-readout assay that uses HCT116, a human intestinal cell line, […] in a 1536-well plate.TOX21_p53_BLA_p3_viability is an assay readout measuring cellular ATP content and detected with CellTiter-Glo Luciferase-coupled ATP quantitation.TOX21_p53_BLA_p3_viability used a type of viability reporter where loss-of-signal activity can be used to understand changes in the cell viability. Furthermore, this assay endpoint can be referred to as a secondary readout, because this assay has produced multiple assay endpoints where this one serves a viability function. To generalize the intended target to other relatable targets, this assay endpoint is annotated to the cell cycle intended target family, where the subfamily is cytotoxicity.
Thawing Method: Place 14 mL of pre-warmed thaw medium into a 15 mL of conical tub. Remove the vial of cells to be thawed from liquid nitrogen and thaw rapidly by placing at 37C in a water bath with gentle agitation for 1-2 minutes. Decontaminate the vial by wiping with 70% ethanol before opening in a biological safety cabinet. Transfer the vial contents drop-wise into 14 mL of thaw medium in a sterile 15-mL conical tub. Centrifuge cells at 900 rpm for 4 minutes and resuspend in thaw medium. Transfer contents to the T75 tissue culture flask containing Thaw Medium and place flask in a humidified 37C/5% CO2 incubator. Switch to growth medium at first passage.Propagation Method: Aspirate medium, rinse once in DPBS, add 0.25% Trypsin/EDTA and swirl to coat the cell evenly. Add an equal volume of Growth Medium to inactivate Trypsin after 2-3 minutes incubation at 37C. Centrifuge cells at 900 rpm for 4 minutes and resuspend in growth medium. Cell should be passage or fed at least twice a week.Assay Protocol: Harvest cells from culture in growth medium and resuspend in assay medium. 2.2 Dispense 4000 cells/5 uL/well into 1536-well black/clear bottom plates using a Multidrop dispenser. After the cells were incubated at 37C for 5 hours, 23 nL of compounds dissolved in DMSO were transferred to the assay plate by a PinTool resulting in a 217-fold dilution. Incubate the plates for 16 hours at 37C, 5% CO2. Add 1 uL of 6X LiveBLAzer FRET B/G (CCF4-AM) Substrate Mixture to each well using a BioRAPTR dispenser and incubate the plates at room temperature for 2 hours. Measure fluorescence intensity at 460 and 530 nm emission and 405 nm excitation by an Envision detector. Data is expressed as the ratio of 460nm/530nm emissions. Add 4 uL of Cell-titer Glo to each well using BioRAPTR and incubate the plates at room temperature for […]. For cell viability readout that measures cytotoxicity, 4 ul/well of CellTiter-Glo reagent was added into the assay plates using a Flying Reagent Dispenser. After 30 min incubation at room temperature, the luminescence intensity in the plates was measured using a ViewLux plate reader.
Take `COc1c2ccoc2cc2oc(=O)ccc12`: the call was inactive. Same read-out and setting: to `[Cl][In]([Cl])[Cl]` belongs “inactive”; to `Cc1ccc2c(c1)C(=O)c1ccccc1C2=O`, “inactive”. Turning to `SCCc1cnccn1`, the result was inactive. Take `O=C(O)CCCCCCCCCC(=O)O`: the call was inactive. Consider `Nc1ncn([C@@H]2O[C@H](CO)[C@@H](O)[C@H]2O)c(=O)n1`, for which the compound was classed as inactive.

As for `C=C[C@](C)(O)CC[C@@H]1[C@@]2(C)CCCC(C)(C)[C@@H]2CC[C@@]1(C)O`, the AC50 was 64.6 µM (active). In the case of `CCN(Cc1cccc(S(=O)(=O)O)c1)c1ccc(C(=C2C=CC(=[N+](CC)Cc3cccc(S(=O)(=O)[O-])c3)C=C2)c2ccccc2)cc1`, the compound was called inactive. For `CCOC(=O)N1CCC(=C2c3ccc(Cl)cc3CCc3cccnc32)CC1`, the AC50 is 79.9 µM (active) and the call was inactive. For the compound `CC1=NC(C)OC1C` (stereo not given), the outcome was inactive. For the compound `CC(CC=O)c1ccccc1` (stereo not given), the compound was called inactive.

In the case of `Nc1ccc(N)c(Cl)c1`, the call was inactive. Consider `C=C(C)[C@@H]1CCC2=CCC[C@@H](C)[C@]2(C)C1`, for which the compound was classed as inactive. Consider `Cc1cccc(C(=O)O)c1`, for which the result was inactive. Turning to `FC(F)(F)C(=NOCC1OCCO1)c1ccc(Cl)cc1`, the outcome was inactive. Consider `CCCCCCOc1cc(C)c(O)c(C)c1C`, for which the compound was called inactive. For `CCOC(=O)CC`, the outcome was inactive. `CCCOC(=O)CCCCC(=O)OCCC`: the compound was called inactive. On to `O=C(Nc1cccc(C(F)(F)F)c1)c1cc(Br)cc(Br)c1O`, for which the concentration at half-maximal activity (AC50) was 429 nM (active) and 1.04 µM (active). For `COc1cc(NC(=O)CC(C)=O)c(OC)cc1Cl`, the call was inactive. As to `CC(C)C1=CC2=CC[C@@H]3[C@](C)(CCC[C@@]3(C)C(=O)O)[C@H]2CC1`, the compound was classed as inactive.

Take `Nc1ccc(N=Nc2ccccc2)c(N)n1`: the result was inactive. Turning to `Cc1cc(=O)n(-c2ccccc2)n1C`, the compound was classed as inactive. Consider `NCCCN1CCN(CCCN)CC1`, for which the compound was called inactive. `OC1CCCCCCCCCCC1`: the call was inactive. With `COCC(C)N` (stereo not given), the result was inactive.

Consider `COCc1c(C(C)C)nc(C(C)C)c(/C=C/[C@@H](O)C[C@@H](O)CC(=O)O)c1-c1ccc(F)cc1`, for which the outcome was inactive.

Take `CC(=O)[C@@]1(O)CC[C@H]2[C@@H]3C[C@H](C)C4=CC(=O)C=C[C@]4(C)[C@@]3(F)[C@@H](O)C[C@@]21C`: the result was inactive.

With `CC(=O)OCCC1CCCCC1`, the compound was classed as inactive. On to `C=CCOCC(O)CCl` (stereo not given), for which the compound was called inactive. Same read-out and setting: in the case of `C=CCCCCCCCCC(=O)OCCCC` it was “inactive”; in that of `CC1=Nc2ccc3ccccc3c2C1(C)C`, “inactive”.

Take `Cc1ccc(N/N=c2\c(=O)cc/c(=N/Nc3ccc(S(=O)(=O)O)cc3)c2=O)c(C)c1`: the call was inactive. On to `ON(Cc1ccccc1)Cc1ccccc1`, for which the call was inactive. `O=C(C=Cc1ccccc1)OCc1ccccc1`: the result was inactive. With `[Cl][Bi]([Cl])([c]1ccccc1)([c]1ccccc1)[c]1ccccc1`, the AC50 was 71.4 µM (active). Consider `C1CN(SSN2CCOCC2)CCO1`, for which the compound was called inactive.

As to `O=C(Nc1ccccc1SSc1ccccc1NC(=O)c1ccccc1)c1ccccc1`, the compound was called inactive. Turning to `CN(C)c1ccc(N=Nc2ccccc2C(=O)O)cc1`, the half-maximal activity concentration (AC50) is 75 µM (active).
